MgrA-DNA mod = modulators of Staphylococcus aureus MgrA DNA binding; fluorescence polarization; inhibition, % (concentration not given with the values); 84,000 tested, 0.13% active; AID 602314; in the data active means inhibition above about 30%, passing the limit was not always enough;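 further: 0% = protein plus DNA without compound and 100% = DNA alone without protein; higher means less MgrA bound to DNA so lower polarization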
* marks the source's active call; other numbers are inactive results. The entries come from a sample that favours hits as a whole.

SMILES	MgrA-DNA mod
CC1O[C@@H](O[C@@H]2C(CO)O[C@@H](OCC3O[C@@H](OC(=O)C45CC[C@@H](C)[C@H](C)[C@H]4C4=CC[C@@H]6[C@@]7(C)C[C@@H](O)[C@H](O)[C@@](C)(CO)C7CC[C@@]6(C)[C@]4(C)CC5)C(O)[C@H](O)[C@@H]3O)C(O)[C@@H]2O)C(O)[C@@H](O)[C@H]1O (some centres undefined)	2.1
Cc1ccc(C(=O)CSc2nnnn2C2CCCC2)cc1C	0.8
O=C1NC(=S)N(c2ccccc2)C(=O)/C1=C\c1ccoc1	75.5*
N#CCCn1ncc(C#N)c1N	-1.7
COC(=O)C(N=Cc1ccccc1)c1ccccc1 (centres undefined)	0.1
Cn1c(CNC(=O)c2ccccc2)nnc1SCc1ccccc1	-1.4
Cc1ccc(/C=C2/SC(=S)N(CCc3ccc(Cl)cc3)C2=O)o1	-2.1
CCOC(=O)C1CCN(C(=S)Nc2cccc(OC)c2)CC1	-0.5
CCN1C(=O)CC(c2ccc(OC)cc2)Sc2ccccc21 (centres undefined)	-2.4
CCN(CC)CCSc1nc2ccc(OC)cc2[nH]1	-0.8
N#C/C(=C\c1ccc(/C=C(\C#N)S(=O)(=O)c2ccccc2)cc1)S(=O)(=O)c1ccccc1	-1.9
Cc1oc(-c2cccc(Cl)c2)nc1CSc1nc2c(c(=O)[nH]1)CCCC2	0.3
Cc1cccc(C)c1N1CCN(Cc2ccc(Cl)nc2)CC1	0.5
COc1ccc(-c2ccc(/C=c3\sc4nc5ccccc5n4c3=O)o2)c([N+](=O)[O-])c1	-0.3
CC(C)c1ccc(NC(=O)CNS(=O)(=O)c2ccccc2)cc1	1.5
Cc1ccc(S(=O)(=O)N=S(C)(C)=O)cc1	-1.9
CN1CCCc2cc(/C=C3\CC/C(=C/c4ccc5c(c4)N(C)CCC5)C3=O)ccc21	18.4
CC1=NN(c2cccc(C(=O)O)c2)C(=O)/C1=C\c1ccc(-c2cc([N+](=O)[O-])ccc2C)o1	1.9
C=CCn1c(=O)[nH]c(=O)n(CC=C)c1=O	0.6
CCS(=O)(=O)N(CC(=O)N1CCCC1)c1ccc(OC)cc1	-6.9
O=C(O)CC(c1ccsc1)n1cccc1 (centres undefined)	0.1
CCOc1cc(/C=C/c2ccccc2OC)cc(=O)c2c(C)oc(C)c12	-0.1
O=c1c2ccccc2c2ccccc2c(=O)n1Cc1cccnc1	2.5
CCOc1ccc(NC2=CC(=O)CCC2)cc1	-1.1
COc1ccc([C@H]2Sc3ccccc3N(CCN(C)C)C(=O)[C@H]2OC(C)=O)cc1	96.2*
SMILES	MgrA-DNA mod
COc1cccc(C(=O)NCCO)c1OC	1.8
CC(C)n1nnc2cc(C(=O)Nc3ccc(Cl)cc3)ccc21	-2.8
FC(F)(F)C1(C(F)(F)F)N=C(c2cccnc2)N(c2ccccc2)N1	0.0
CN(C)c1ccc(C=C(c2ccc(N)cc2)c2ccc(N)cc2)cc1	-2.0
COc1nc(C)cc(C)c1C(N)=O	-3.6
O=C(Nn1c(-c2ccc(Br)cc2)nc2ccccc2c1=O)c1ccc(Cl)c([N+](=O)[O-])c1	-1.3
CN1C(=O)/C(=C/c2ccc(-c3ccc(C(=O)O)cc3)o2)c2ccccc21	6.1
Cc1cc(C)n(-c2ccc(C(=O)O)cc2)n1	-0.5
N#Cc1c(-c2ccco2)cc(-c2cccs2)[nH]c1=O	55.2*
O=C(c1cccc(F)c1)N1CCN(c2ccc3nncn3n2)CC1	-0.3
COC(=O)CNC(=O)c1cc2c(=O)oc3ccccc3c2s1	-2.5
O=C(Cc1noc2ccccc12)Nc1ccc(F)cc1	-1.1
Cc1ccc(/C=C2\CC/C(=C\c3ccc(C)o3)C2=O)o1	22.9
COc1ccc(Oc2ncccc2NS(=O)(=O)c2ccc(OC)cc2)cc1	3.0
CC(C)C(=O)Nc1ccc2c(c1)OCCO2	-3.5
O=C1NC(=O)N(c2ccccc2)C(=O)/C1=C\c1ccc(C(=O)O)cc1	5.2
CC(C)c1ccc(S(=O)(=O)Nc2cc(SCC(=O)O)c(O)c3ccccc23)cc1	90.1*
O=C(O)C1CCN(C(=O)c2cccs2)CC1	-1.9
Cc1ccc(C)n1-c1cccc(N)c1	2.5
O=C1c2ccc(S(=O)(=O)O)cc2-c2nc(-c3ccccc3)nc3ccc(Cl)c1c23	80.9*
COc1ccc(/C=C/C(=O)OCC(=O)Nc2cccc(Cl)c2)cc1	0.0
Cc1ccc(C)n1-c1ccc(C(=O)O)cc1	99.5*
CC(C)(C)C1(C)OC(=O)C(=Cc2ccc(Br)o2)C(=O)O1 (centres undefined)	20.3
NCCNc1ccccn1	-0.4
O=C(OCC1c2ccccc2-c2ccccc21)ON1C(=O)CCC1=O	68.4*
SMILES	MgrA-DNA mod
COc1ccc(N2C(=O)CC(N3CCCCC3C)C2=O)cc1 (centres undefined)	2.4
O=C(O)c1c(Cl)nc2sccn12	2.9
Cc1cc(CO)c(C)n1-c1ccncc1	-1.6
CC(C)COc1ccccc1O	-2.0
Oc1ccccc1/C=N/C1=NNC(c2ccccc2)=CS1	2.6
Cc1ccc(S(=O)(=O)Nc2ccc(Br)cc2C(NCC(=O)O)c2ccccc2)cc1 (centres undefined)	1.6
CCN(CC)CCCC(C)Nc1c2ccc(Cl)cc2nc2ccc(OC)cc12 (centres undefined)	60.5*
Cc1ccc(/C=C2\SC(=O)NC2=S)o1	81.0*
CC1CCC2(CC1)Oc1ccccc1C1CC(c3ccco3)=NN12 (centres undefined)	-0.3
CC(C)c1ccc(/C=C/C(=O)O)cc1	-0.3
Clc1ccc(-c2nc(N3CCCCC3)c3ccccc3n2)cc1	0.9
CCCNS(=O)(=O)c1ccccc1	-0.8
CC(C)S(=O)(=O)c1cscc1NC(=O)c1ccc(-c2cc(C(F)(F)F)nn2C)s1	-3.0
CC1(C)CC(=O)C2=C(C1)OC(c1cccs1)C(C#N)=C2N (centres undefined)	98.5*
CN1CCCc2cc(CN)ccc21	62.8*
Cc1ccc(C)n1C(CC(=O)O)c1ccsc1 (centres undefined)	61.3*
Cc1cc(C)c(C#N)c(SC2CCc3ccccc3C2=O)n1 (centres undefined)	1.4
CCc1ccc(N2C(=O)/C(=C/c3ccc(OCC(=O)O)c(OC)c3)C(=O)NC2=S)cc1	18.0
N#Cc1c(-c2cccs2)cc(-c2ccccc2)[nH]c1=O	0.4
CCn1c(=NC(=O)CSCC(=O)Nc2nc(-c3ccccc3)cs2)sc2ccccc21	-0.5
CCOc1ccccc1C(=O)N(Cc1cc2ccccc2[nH]c1=O)C(C)C	-3.5
COc1cccc(NC(=O)COC(=O)Cc2ccc(F)cc2)c1	1.8
Cc1ccc(S(=O)(=O)N=C2C=CC(=O)C=C2)cc1	48.4*
O=C(C(Sc1ccccc1)c1ccccc1)n1cnc2ccccc21 (centres undefined)	3.7
COC(=O)c1ccc(NC(C)=O)c(NC(C)=O)c1	-0.1
SMILES	MgrA-DNA mod
Cc1ccc(-c2ccc(/C=c3\sc4nc5ccccc5n4c3=O)o2)c(Br)c1	-3.0
O=C(COc1ccccc1)ON1C(=O)CCC1=O	-3.2
Cc1nnsc1C(=O)NCc1csc2ccc(Cl)cc12	-0.7
COc1cccc(=O)c2c(C)oc(C)c12	43.3*
CN(Cc1ccccc1)C(=O)CSc1c2c(nc3ccccc13)CCC2	-0.6
COC(=O)N1c2ccccc2C=CC1C#N (centres undefined)	2.1
O=C1c2cccc3c([N+](=O)[O-])ccc(c23)C(=O)N1Cc1cccnc1	60.5*
O=C(O)c1cc2c3c(c1)C1C=CCC1C(c1ccccc1F)N3CC1CC=CC21 (centres undefined)	74.1*
O=C(/C=C/c1ccccc1)Nc1nc2c(s1)CCCC2	0.0
COc1cc(/C=C2\SC(N)=NC2=O)ccc1Oc1ccc(C(F)(F)F)cc1[N+](=O)[O-]	2.1
O=C1c2ccccc2CC1Sc1nnc(-c2ccco2)c(-c2ccco2)n1 (centres undefined)	95.7*
O=C(CN1C(=O)c2cccnc2Oc2ccccc21)NCc1ccccc1	-1.0
